Only some compounds are listed: those with a hit (about 4% of all), similar ones and a draw of the others.
HIF-2a block = blocks HIF-2a reporter activity; 786-0 RCC cells HIF-2a reporter, luciferase luminescence, overnight; actives 0.72% (n = 360,000); AID 624352; inhibition, % at 18.8 µM;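 active = inhibition of the luminescence signal of 40% or more relative to plate controls, in a single-dose primary screen at 18.75 µM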
CF NFkB inh = blocks PAF-induced NF-kB reporter in cystic fibrosis cells. KKLEB NF-kB-GFP reporter, GFP fluorescence overnight. inhibition, % at 5 µM. actives 0.86% (n = 360,000);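 active = at least 50% inhibition at 5 µM, scaled per plate between neutral and stimulator controls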;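 note: PAF is a Pseudomonas aeruginosa culture filtrate used as stimulus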
KKLEB tox = reduces viability of KKLEB cystic fibrosis airway cells; KKLEB CF airway cells viability, ATPlite luminescence, overnight; hits give low values; cells stimulated with P. aeruginosa culture filtrate; activity change (cytotoxicity), % at 5 µM; actives 0.36% (n = 360,000); AID 602141;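 active = corrected activity change at or below -50% at 5 µM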
Peg3 promoter = Peg3 promoter activity inhibition; HeLa PEG-Prom luciferase reporter, luminescence, overnight; inhibition, % at 20 µM; actives 1.7% (n = 360,000);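 active = inhibition of at least 50% at 20 µM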
TROY signal inh = inhibitors of TROY-dependent NF-kB signaling; Q293 LMP1-TROYcd NF-kB luciferase reporter, 4 h; inhibition, % at 10 µM; actives 0.98% (n = 360,000);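 active = compounds whose plate-normalised and pattern-corrected inhibition of the luciferase reporter signal at the single screening dose is 50% or more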
TWEAK-Fn14 inh = blocks TWEAK-Fn14 interaction in a reporter cell assay; TWEAK-stimulated Fn14 reporter cells, luciferase luminescence, 8 h; actives 2% (n = 360,000); AID 1159606; inhibition, % at 10 µM; in the data active = inhibition above about 50%
Each line names hits and unclear results; the compound was inactive in the other large screens.

Cc1c(C(=O)N2CCN(Cc3ccc4c(c3)OCO4)CC2)sc2ncnc(N3CCN(c4ccccc4F)CC3)c12	Peg3 promoter 58.1, TWEAK-Fn14 inh 87.9
CC(NC(=O)COC(=O)CN1C(=O)c2ccccc2C1=O)c1ccccc1 (stereo not given)	none
CC1(c2ccccc2)NC(=O)N(CC(=O)N2CCN(S(=O)(=O)c3cccc(C(F)(F)F)c3)CC2)C1=O (stereo not given)	none
O=C(Nc1ccc(F)cc1)c1ccc(C(=O)N2CCCC(O)C2)cc1 (stereo not given)	none
COc1ccccc1N(CC(=O)NCc1ccccc1)C(=O)CCC(=O)Nc1nccs1	none
Cc1nn(CC(=O)NCc2ccccc2)c(C)c1[N+](=O)[O-]	none
Cc1cc(NC(=O)C(C)SCC(=O)N(Cc2ccccc2)c2ccccc2)no1 (stereo not given)	none
COc1cccc(CNc2nc3cc(-c4ccc(C)cc4)sc3c(=O)n2C)c1OC	none
COc1cccc(NC(=S)Nc2ccc(Br)cc2Cl)c1	none
NC(=S)N/N=C/c1coc2cc(Br)ccc2c1=O	none
CCCCC1(CO)C(=O)N(c2ccccc2)N(c2ccccc2)C1=O	none
CC(C)c1ccc(NC(=O)c2ccc(-c3ccnn3C)c3ccoc23)cc1	TWEAK-Fn14 inh 79
NC(Cc1ccc(Cl)cc1)c1csc(Nc2nccc(C(F)(F)F)n2)n1 (stereo not given)	Peg3 promoter 82.7
Cc1cccc(OCC(=O)Nc2nnc(S(=O)(=O)N3CCCCCC3)s2)c1	none
CCN1/C(=C/C=C/C=C/C=C/c2sc3ccccc3[n+]2CC)Sc2ccccc21	none
CC1CC(C)CN(S(=O)(=O)c2ccc(NC(=O)[C@@H]3CCCN3C(=O)c3cccs3)cc2)C1 (stereo not given in full)	none
COc1ccc(N2CCN(C(=O)c3ccc4c(=O)n(CCc5ccc(OC)c(OC)c5)c(=O)[nH]c4c3)CC2)cc1	TWEAK-Fn14 inh 59
Cc1c(CN(C)C)c2c(n1Cc1ccccc1)C(=O)c1ccc(Br)cc1-2	Peg3 promoter 67.4
CCN(CC)c1ccc2cc(C(=O)c3cccs3)c(=O)oc2c1	none
CC(C)(Oc1ccc(Cl)cc1)C(=O)NC1=NN(c2ccccc2)C(=O)C1	TROY signal inh 55
Cc1cccc(-c2ccc3[nH]c4c(c3c2)CCN2C[C@@H]([C@H](C)O)[C@@H](N(C)C(=O)NC3CCCCC3)C[C@@H]42)c1	none
COc1ccc(CN(C)C(=O)c2cccc(NC(=O)CC3SC(N4CCCCC4)=NC3=O)c2)c(OC)c1 (stereo not given)	Peg3 promoter 54.2, TWEAK-Fn14 inh 73.6
Cc1ccc2nc(-c3cc(-c4ccccc4)no3)cn2c1	TWEAK-Fn14 inh 78.7
CCCCCCCN(c1ccccc1)[C@@H]1C[C@H]2CCCC(=O)N3CC[C@@H](C1)[C@@H]23	Peg3 promoter 86.7
CSc1cccc(CN2CCCC(CNC(=O)c3ccco3)C2)c1 (stereo not given)	none
Cc1nc2ccccn2c1C(=O)Nc1ccc2c(c1)OCCO2	TROY signal inh 67.5, TWEAK-Fn14 inh 85.0
Cc1nc2c3ccccc3nc(NNC(=O)CCC(=O)NCCN3CCN(c4ccccc4)CC3)n2n1	none
COc1ccc(C=CC(=O)c2c(OC)cc(OC)c(OC)c2O)cc1	TWEAK-Fn14 inh 67.9
CCc1cc2c(=O)c(-c3ccc4c(c3)OCO4)coc2c(CN(C)C)c1O	none
CCOc1ccc(C(CC(=O)O)NC(=O)Cc2ccc(Cl)cc2)cc1 (stereo not given)	none
COc1cc(C(=O)O/N=C(\N)c2ccccn2)cc(OC)c1OC	none
O=C(NC1CCCCC1)C(c1ccccc1)N(C(=O)c1cccs1)c1ccc2c(c1)OCO2 (stereo not given)	none
COC(=O)c1ccsc1NC(=O)CCS(=O)(=O)c1ccc(Cl)cc1	none
Cc1csc(NC(=O)c2nc3nccc(C)n3n2)n1	none
Cc1nc(NC(=O)c2ccccc2)sc1-c1csc(Nc2ccc(C(=O)O)cc2)n1	CF NFkB inh 66.1
FC(F)(F)c1ccc(N2CCN(c3cc(-c4ccccc4)nc4ncnn34)CC2)nc1	TROY signal inh 66.7, TWEAK-Fn14 inh 79.8
COc1ccc(CCNC(=O)c2cnccn2)cc1	none
COc1ccccc1C(=O)N1CCN(C(=O)c2oc3ccc(C)cc3c2C)CC1	none
COc1cc(CNCCc2c[nH]c3ccccc23)ccc1OCc1ccc(F)cc1	Peg3 promoter 112
O=C(Cn1cnnn1)OCC(=O)c1ccc(Cl)s1	TROY signal inh 70.6
CC[C@@H](C(=O)[C@@H](C)[C@@H](O)[C@H](C)CCc1ccc(C)c(O)c1C(=O)O)[C@H]1O[C@](CC)([C@H]2CC[C@](O)(CC)[C@H](C)O2)C[C@@H]1C	CF NFkB inh 76.3, KKLEB tox -50.9, Peg3 promoter 94.0, TROY signal inh 76.4, TWEAK-Fn14 inh 85.8
COc1ccc2sc(N(CCCN(C)C)C(=O)c3ccc(S(=O)(=O)N4CCCC4)cc3)nc2c1	none
CC(C)Cc1ccc(C(=O)NCCOc2ccccc2)o1	TWEAK-Fn14 inh 50.8
Cc1ccc(C(=O)c2c(C)oc3c2C(=O)C(=O)c2ccccc2-3)cc1	CF NFkB inh 77.6, Peg3 promoter 101.2, TWEAK-Fn14 inh 54.3
CCOC(=O)N1CCN(S(=O)(=O)c2ccc(C(=O)Nc3sc4c(c3C(N)=O)CCN(CC)C4)cc2)CC1	Peg3 promoter 76
COc1ccc(-c2csc(C(C)(NC(C)=O)c3ccccc3)n2)cn1 (stereo not given)	none
CC(C)Oc1ccc(CNC(=O)CC(c2ccccc2)c2cc(Cl)ccc2O)cc1 (stereo not given)	TROY signal inh 56.2
Cc1cc(Cl)ccc1NC(=S)NCCC(c1ccccc1)c1ccccc1	Peg3 promoter 67.7
COc1cc(CNc2ncnc3c2ncn3[C@H]2CN(Cc3ccc(-c4ccccc4)cc3)C[C@@H](CO)O2)cc(OC)c1OC	TWEAK-Fn14 inh 69
NC(c1csc(Nc2cc(Oc3ccccc3)ncn2)n1)C1CCCCC1 (stereo not given)	Peg3 promoter 99
Cc1nn(-c2ccccc2)c(C)c1/C=N/NC(=O)CSc1nc2ccccc2c(=O)n1-c1ccc(Br)cc1	Peg3 promoter 58.0
CCN(CC)CCn1c(=N)n(CC(O)COc2cccc(C)c2)c2ccccc21 (stereo not given)	Peg3 promoter 58.2
CNc1c2cccc(C)c2nc2c(C(=O)NCCN(C)C)cccc12	HIF-2a block 61.7, CF NFkB inh 95.1, Peg3 promoter 108.0
NC(CO)c1csc(NC(=O)Nc2cccc(Cl)c2)n1 (stereo not given)	none
Cc1cc(NC(=O)C(C)SCC(=O)N(C)Cc2ccccc2F)no1 (stereo not given)	Peg3 promoter 71
COc1ccc(CC(N)c2csc(NC(=O)Nc3cccc(C(F)(F)F)c3)n2)cc1 (stereo not given)	Peg3 promoter 97
COC(=O)[C@]12CCCCC=C1N(Cc1ccc(Cl)cc1Cl)C(=O)[C@H](CC(=O)NCCCCc1ccccc1)C2	none (no result: CF NFkB inh, KKLEB tox, Peg3 promoter)

Compound activity as filed in PubChem.
